Measurements as given in PubChem BioAssay (NCI).
About 83,000 compounds went through this panel and 20% of them were active in at least one assay; those are over-represented in the sample as a whole.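 Single-dose data. Exposure time 48 hours. Values below 10 considered active.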 Values without a mark were called inactive. Calls of active or inactive are those of the source.

Assays:
Assay in all cases: NCI-60 one-dose screen, 48 h (100 = growth as untreated, 0 = no growth, -100 = all killed)
Details in all cases: 10 µM unless noted
NCI-H23 lung = system: NCI-H23 lung
NCI-H226 lung = system: NCI-H226 lung
NCI-H322M lung = system: NCI-H322M lung
HOP-62 NSCLC = system: HOP-62 NSCLC
NCI-H460 lung = system: NCI-H460 lung
HOP-92 NSCLC = system: HOP-92 NSCLC
NCI-H522 lung = system: NCI-H522 lung
A549/ATCC NSCLC = system: A549/ATCC NSCLC
786-0 renal = system: 786-0 renal
COLO 205 colon = system: COLO 205 colon
DU-145 prostate = system: DU-145 prostate
K-562 leukemia = system: K-562 leukemia
MALME-3M melanoma = system: MALME-3M melanoma
MDA-MB-231 breast = system: MDA-MB-231 breast
RXF 393 renal = system: RXF 393 renal
SF-268 CNS = system: SF-268 CNS
SF-295 CNS = system: SF-295 CNS
SF-539 CNS = system: SF-539 CNS
UACC-257 melanoma = system: UACC-257 melanoma
M14 melanoma = system: M14 melanoma

SMILES	growth (NCI-H23 lung)	growth (NCI-H226 lung)	growth (NCI-H322M lung)	growth (HOP-62 NSCLC)	growth (NCI-H460 lung)	growth (HOP-92 NSCLC)	growth (NCI-H522 lung)	growth (A549/ATCC NSCLC)	growth (786-0 renal)	growth (COLO 205 colon)	growth (DU-145 prostate)	growth (K-562 leukemia)	growth (MALME-3M melanoma)	growth (MDA-MB-231 breast)	growth (RXF 393 renal)	growth (SF-268 CNS)	growth (SF-295 CNS)	growth (SF-539 CNS)	growth (UACC-257 melanoma)	growth (M14 melanoma)
Cc1ccc(-c2csc(NC(=O)CN3CCN(c4cc5c(cc4F)c(=O)c(C(=O)O)cn5C4CC4)CC3)n2)cc1	4.26% (active)	28.6%	12.4%	11.2%	14.4%	-16.4% (active)	-11.7% (active)	3.47% (active)	22.6%	-17.6% (active)	13.1%	9.66% (active)	-2.34% (active)	6.47% (active)	27.2%	23.2%	-2.97% (active)	23.7%	-12.9% (active)	23%
COc1cc(CNC(=O)CCCC/C=C/C(C)C)ccc1OCc1nnc(Nc2ccc([N+](=O)[O-])cc2)o1	54.9%	62.1%	57.6%	67.6%	33.5%	-2.56% (active)	73%	49%	22.2%	70.9%	62%	59.6%	69.6%	67.1%	54.1%	79.7%	64.9%	70.2%	77.6%	66.4%
COc1ccc2c(O)c(/C=C3\N=Nc4ccccc43)oc2c1C[C@@H]1CCNC[C@H]1F	70.2%	58.3%	87.6%	71.4%	11.2%	65.1%	58.1%	35.8%	-62.9% (active)	58.2%	78.6%	-37.6% (active)	52.9%	15.4%	80.5%	50.3%	79.2%	-82.9% (active)	77.2%	51.6%
CCOC(=O)/C=C1\S/C(=N\Nc2cc(=O)[nH]c3ccc(Cl)cc23)N(c2ccccc2)C1=O	90.5%	89.6%	98.6%	88%	102%	91.7%	79.7%	105%	93.8%	65%	96.7%	54.1%	92.6%	92.2%	77.2%	96%	102%	99.6%	95.6%	87.3%
C/C(Nc1ccc(Cl)c(Cl)c1)=C1\CCOC1=O	93.3%	90.4%	101%	80.3%	92.5%	75.6%	58%	88.6%	81.7%	134%	106%	86.8%	109%	95%	92.2%	106%	86.7%	98.5%	98.3%	81.3%
O=S(=O)(Nc1ccc(Cl)cc1)c1ccc(-c2cnc(C3CC3)o2)cc1	34.5%	61.4%	44%	28.8%	9.01% (active)	41%	11.4%	40.4%	41.1%	9.01% (active)	12.6%	9.33% (active)	46.3%	26.9%	-10.1% (active)	43.5%	33.6%	-14.6% (active)	56.1%	22%
O=C1Nc2ccc(I)cc2C1=O	89.7%	92.8%	107%	84.4%	107%	104%	93.4%	88.7%	109%	88.9%	106%	107%	110%	93.5%	91.4%	110%	99.1%	100%	-28.4% (active)	95.9%
C=C(C)[C@@H]1CC[C@]2(C(=O)NCC#CCN3CCN(C)CC3)CC[C@]3(C)[C@H](CC[C@@H]4[C@@](C)(CCC#N)[C@H](C(=C)C)CC[C@]43C)[C@@H]12	75.7%	57.6%	74.9%	65.6%	26.4%	8.35% (active)	68.5%	49.6%	54.5%	57.8%	57.5%	2.05% (active)	56.9%	42.1%	39.8%	62.4%	94.2%	66%	56.7%	5.09% (active)
C=C1C(=O)O[C@H]2[C@H]1CC/C(COC(=O)CSCCSCC(=O)OC/C1=C/CC[C@@]3(C)O[C@H]3[C@H]3OC(=O)C(=C)[C@@H]3CC1)=C\CC[C@@]1(C)O[C@@H]21	40.6%	8.95% (active)	77.2%	81.2%	22.1%	-0.141% (active)	-76.2% (active)	69.5%	-24.2% (active)	-37.7% (active)	32.3%	1.81% (active)	-8.71% (active)	-37.2% (active)	-85.1% (active)	16.7%	67.2%	1.67% (active)	49.9%	3.06% (active)
Cc1ccc(C(C(N)=O)C(C(N)=O)c2ccccc2)cc1 (stereo not given)	111%	109%	121%	111%	112%	99.5%	102%	95.3%	102%	115%	111%	90.9%	129%	123%	104%	104%	114%	119%	102%	108%
CCCCN1C(=O)/C(=c2\sc3n(c2=O)C2C(NN=3)N(CC)C(=O)N2CC)c2ccccc21 (stereo not given)	25%	51.1%	52.9%	18%	3.01% (active)	26.8%	-15.2% (active)	7.06% (active)	22.1%	1.59% (active)	8.48% (active)	5.85% (active)	36.4%	8.32% (active)	-29.5% (active)	42.5%	2.37% (active)	-40.4% (active)	-9.63% (active)	6.24% (active)
CCCCCCCCCCCCCCCCCCOc1ccccc1CC(=O)NCC[N+]1(C)CCCC1	55.3%	70.5%	67.3%	54%	34.8%	22.6%	32.8%	50.6%	70.2%	-6.88% (active)	56.8%	36.9%	52.4%	43.1%	4.86% (active)	31%	86.5%	82.1%	93.2%	65.8%
COc1ccc2cc(C(=O)c3coc4ccc(O)cc34)ccc2c1	96%	104%	95.8%	94.9%	105%	95.4%	72.9%	92.8%	94.1%	101%	99.6%	81.6%	92.1%	95%	115%	90.1%	105%	93.7%	103%	108%
CN1CCN(Cc2ccc3c(NNC(=O)c4ccccc4)nc4cc(F)ccc4n23)CC1	29.9%	12.6%	28.2%	24.1%	3.88% (active)	50.7%	28%	14.8%	26.4%	19.5%	27.1%	13.6%	23.5%	43.2%	39%	19.9%	16.2%	10.8%	11.8%	3.61% (active)
CCO/C=N/C1=C(C#N)C(c2ccc(OC)cc2)c2sc3c(F)cccc3c2O1 (stereo not given)	48.9%	63%	51.5%	49.5%	12.7%	62.6%	0.128% (active)	43.3%	33.3%	39.2%	35.8%	15.1%	60%	34.6%	3.81% (active)	44.2%	16.6%	-23.7% (active)	71.6%	22.6%
CCOC(=O)c1[nH]c(=O)c2c(C)nc(-c3ccccc3)cc2c1O	105%	93%	118%	124%	102%	78.5%	92.7%	101%	112%	117%	112%	110%	136%	78.8%	112%	106%	110%	106%	106%	104%
